Screening data from PubChem.
The list is not random: actives were taken first. Their share in the collection is about 11%.
PNC assembly inh: High Content Assay for Compounds that inhibit the Assembly of the Perinucleolar Compartment. PC3M PTB-GFP, PNC prevalence imaging, 16 h; hits give low values. actives 3.1% (n = 140,000). activity change (PNC), negative = inhibition, % at 10 µM;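 active means readout at or below -70, meaning at least 70% loss of cells showing the perinucleolar compartment, a nuclear body marking cancer cells; inconclusive means readout between -30 and a set limit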
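Read-out is percentage of cells bearing a perinucleolar compartment, from automated 20x imaging of fixed, Hoechst-stained PC3M PTB-GFP cells. Cells were seeded 4 h, then exposed 16 h to compound (23 nl of library stock) in duplicate plates.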
HPGD block: qHTS Assay for Inhibitors of HPGD (15-Hydroxyprostaglandin Dehydrogenase); purified HPGD, NADH fluorescence kinetic, PGE2 substrate; actives 4.3% (n = 150,000); Potency, µM, hits mostly inhibitors; AID 894, 2007
Target sequence (P15428 whole entry, looked up): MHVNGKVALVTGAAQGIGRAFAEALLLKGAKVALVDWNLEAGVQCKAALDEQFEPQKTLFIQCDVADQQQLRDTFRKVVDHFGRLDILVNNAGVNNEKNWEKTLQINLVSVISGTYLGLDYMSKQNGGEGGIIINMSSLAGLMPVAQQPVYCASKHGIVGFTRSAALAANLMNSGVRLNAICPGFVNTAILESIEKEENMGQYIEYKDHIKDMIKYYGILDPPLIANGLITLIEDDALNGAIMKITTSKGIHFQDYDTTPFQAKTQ
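NADH formation kinetics: reaction with 30 uM PGE2 and 1 mM NAD+ (final), 20 nM enzyme, Tris-HCl pH 8 with Tween 20, after 15 min compound preincubation at room temperature. Fluorescence change, last versus first of five reads.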
ALDH1A1 inh: qHTS Assay for Inhibitors of Aldehyde Dehydrogenase 1 (ALDH1A1); AID 1030, 2008; Aldehyde dehydrogenase 1A1 (Homo sapiens), P00352; Purified ALDH1A1, NADH fluorescence, propionaldehyde substrate; Potency, µM (series often up to 75.3 µM), usual class: inhibitors; actives 7.3% (n = 220,000)
Large screens that a line does not name were inactive. Unless noted, the call rests on the fitted dose curve; in most records, active means well fitted inhibition curve with a large enough effect (not every such curve was filed as active); inconclusive means small, poorly fitted or top-dose-only effect, or another doubt; inactive means no such curve, though single readings can be large or run the other way.

COCCOC(=O)c1c(C)n(C)c2ccc(OC(=O)C3CC3)cc12	ALDH1A1 inh 10µM
Cc1ccc(S(=O)(=O)O)cc1C	none (no result: PNC assembly inh)
CC(=O)OC1CC[C@]2(C)C(CC[C@@]3(C)C2C(=O)C=C2C4C(C)C(C)CC[C@@]4(C(=O)O)CCC23C)C1(C)C (stereo partly specified)	none (no result: PNC assembly inh)
COCCNc1cc(C)nc2c3c(C)cc(C)nc3nn12	HPGD block inconclusive, ALDH1A1 inh inconclusive
Cc1ccc2c(c1)c(N=NC(N)=O)c(O)n2C	none (no result: PNC assembly inh, HPGD block)
Cc1cc(C)n(/N=C/c2ccc(C(C)C)cc2)c(=O)c1C#N	PNC assembly inh inconclusive, ALDH1A1 inh inconclusive
CCOC(=O)c1c(NC(=O)C2c3ccccc3Oc3ccccc32)sc(C(=O)N(CC)CC)c1C	ALDH1A1 inh inconclusive
O=C(OCC#CCSc1nnc(-c2ccc([N+](=O)[O-])cc2)o1)c1cccs1	ALDH1A1 inh inconclusive
Cc1csc(NC(=O)Cn2nc(C)c([N+](=O)[O-])c2C)n1	none (no result: PNC assembly inh, HPGD block)
Cc1cc(C)nc(Sc2nc(Cl)nc(N(c3ccccc3)c3ccccc3)n2)n1	none
Cc1ccc(-n2[nH]c(C)c(/C=C3/C=Nc4ccccc43)c2=O)cc1C	PNC assembly inh inconclusive
CCOC(=O)c1sc(NC(=O)c2ccc(Br)o2)cc1C	HPGD block inconclusive, ALDH1A1 inh inconclusive
COc1ccc(-c2oc3c(OC)c(OC)c(OC)c(O)c3c(=O)c2OC)cc1OC	none (no result: PNC assembly inh, HPGD block)
O=C(c1cn(-c2ccccc2)nc1-c1ccccc1)N1CCOCC1	ALDH1A1 inh inconclusive
O=C(/C=C/c1ccco1)OCc1nnc(-c2ccc(Cl)cc2)o1	ALDH1A1 inh 25µM (no result: PNC assembly inh, HPGD block)
Cc1cccc(NC(=O)CN2CCN(CC(=O)Nc3cccc(C)c3)CC2)c1	PNC assembly inh inconclusive, ALDH1A1 inh 20µM
O=C(NC1CCCCC1)c1ccc(CNc2nc(=S)[nH]c3ccccc23)cc1	none (no result: PNC assembly inh, HPGD block)
C(=C\c1ccccc1)/CNCC1CCCO1 (stereo unspecified)	ALDH1A1 inh 25.1µM (no result: PNC assembly inh, HPGD block)
CCCCC(CC)CNCC(CC)CCCC (stereo unspecified)	ALDH1A1 inh 25µM (no result: PNC assembly inh)
COc1cc(/C=C2\SC(=O)N(c3ccccc3Cl)C2=O)cc([N+](=O)[O-])c1O	ALDH1A1 inh 0.16µM (no result: PNC assembly inh, HPGD block)
CC(=O)NC1=NN(C(C)=O)C(c2cccs2)S1 (stereo unspecified)	PNC assembly inh -100.0
C/C(CCC(=O)OC[C@@H]1O[C@H](C#Cc2ccccc2)C=C[C@@H]1Oc1ccc(C)cc1)=N/OC[C@@H](O)COCc1ccco1	none (no result: PNC assembly inh, HPGD block)
COc1ccc(C2c3ccc(O)cc3Oc3ncn4nc(-c5ccncc5)nc4c32)cc1OC (stereo unspecified)	none (no result: PNC assembly inh, HPGD block)
CC1CCCN(c2ccc([N+](=O)[O-])cc2C(=O)c2ccccc2)C1 (stereo unspecified)	PNC assembly inh -100, ALDH1A1 inh inconclusive
CN(C)c1ccc(/C=C/c2cc[n+](C)cc2)cc1	ALDH1A1 inh 14µM
COc1cc(/C(C)=N/NC(=O)Cc2c(C)[nH][nH]c2=O)ccc1O	PNC assembly inh inconclusive
CN(C)CCCN(C(=O)CCOc1ccccc1)c1nc2c(F)cccc2s1	ALDH1A1 inh 3.16µM (no result: PNC assembly inh, HPGD block)
COC(=O)c1cccc(NC(=O)CCCOc2ccccc2)c1	PNC assembly inh inconclusive, ALDH1A1 inh inconclusive
Cc1ccc(N2C(=O)N(Cc3ccccc3C)c3ccccc3S2(=O)=O)cc1	HPGD block inconclusive
CN(C)C(=S)Nn1c(-c2ccccc2)nc2ccccc2c1=O	none
CCOC(=O)c1sc(NC(=O)C(C)Sc2nc(N)cc(=O)[nH]2)nc1C (stereo unspecified)	none (no result: PNC assembly inh, HPGD block)
CCN(C(=O)COC(=O)c1cc([N+](=O)[O-])ccc1N1CCCCC1)C1CCS(=O)(=O)C1 (stereo unspecified)	ALDH1A1 inh 14µM (no result: PNC assembly inh, HPGD block)
COc1ccc(NC(=O)C2CCN(S(=O)(=O)c3ccc(OC)c(OC)c3)CC2)c(OC)c1	PNC assembly inh -121
O=[N+]([O-])c1ccc(N2CCN(C(=S)NCc3ccc(Cl)cc3)CC2)cc1	ALDH1A1 inh 11µM (no result: PNC assembly inh, HPGD block)
CCOC(=O)c1oc2nc(CC(C)C)c3c(c2c1N)CCC3	HPGD block inconclusive, ALDH1A1 inh inconclusive
CCN1CCN(c2nc3c(c(=O)n(C)c(=O)n3C)n2CCSc2nccc(C)n2)CC1	none
CCOc1ccc(/C=N/NC(=O)C(C)N(c2ccc(OC)cc2)S(C)(=O)=O)cc1 (stereo unspecified)	PNC assembly inh inconclusive
O=C(NC(=S)Nc1ccc(S(=O)(=O)Nc2nccs2)cc1)c1cccc(F)c1	PNC assembly inh inconclusive, ALDH1A1 inh inconclusive
O=C(CSc1nc2cc(Cl)ccc2o1)NCCc1ccccc1	none (no result: HPGD block)
COc1ccccc1N1C(=O)CC(Sc2nccc(C)n2)C1=O (stereo unspecified)	none
CC(C)NC(=O)c1cc2c(s1)CCCC2	HPGD block 22µM, ALDH1A1 inh inconclusive
CCN(CC)c1ccc(/C=C2/C(=O)ON=C2C)cc1	ALDH1A1 inh 1.5µM
CC(=O)c1ccc(Nc2c(C)n(C)n(-c3ccccc3)c2=O)cc1	none (no result: PNC assembly inh, HPGD block)
CC1Cc2ccccc2N1C(=O)COC(=O)CNC(=O)c1ccc(Br)o1 (stereo unspecified)	ALDH1A1 inh 28.2µM
Cc1ccc(-n2c(C)cc(C(=S)N3CCOCC3)c2C)cc1C	HPGD block 5.01µM, ALDH1A1 inh 28.2µM
COc1cc(NC(=S)NCc2cccnc2)cc(OC)c1	PNC assembly inh -92
CC(C)CN1CCCC2(CCN(S(=O)(=O)c3ccccc3)CC2)C1	none (no result: PNC assembly inh)
Cc1ccc(-n2nnnc2-c2cnn(-c3cccc(F)c3)c2C(F)(F)F)cc1	ALDH1A1 inh inconclusive
O=C(NC1CCCc2ccccc21)C(Cc1ccccc1)NS(=O)(=O)c1cccs1 (stereo unspecified)	none
COC(=O)[C@@H]1C[C@@H]2CC[C@@H](O)C[C@@H]2N1Cc1ccc(N2CCOCC2)cc1	ALDH1A1 inh inconclusive (no result: PNC assembly inh)
CNC(=O)c1cc2c(s1)CCCCCC2	PNC assembly inh inconclusive, ALDH1A1 inh inconclusive
COc1ccc(-c2nc3cnc(N4CCOCC4)nc3n(CCC#N)c2=O)cc1	ALDH1A1 inh inconclusive (no result: PNC assembly inh)
COC(=O)c1cc([N+](=O)[O-])c(-n2cncn2)c([N+](=O)[O-])c1	none (no result: PNC assembly inh, HPGD block)
O=C(c1cc([N+](=O)[O-])ccc1N1CCCCC1)N1CCCC1	PNC assembly inh inconclusive, ALDH1A1 inh 28µM
O=C1c2ccccc2S(=O)(=O)N1CC1CC(c2ccccc2)=NO1 (stereo unspecified)	ALDH1A1 inh inconclusive
COc1ccc(CCNc2ccc(C(=O)O)cc2[N+](=O)[O-])cc1OC	none (no result: PNC assembly inh, HPGD block)
c1ccc(Cc2cc[n+](Cc3ccccn3)cc2)cc1	none (no result: PNC assembly inh, HPGD block)
CC12CN3CC(C)(CN(C1)C3c1ccccc1F)C2 (stereo unspecified)	none (no result: PNC assembly inh, HPGD block)
Cc1ccc(OCCNC(=O)Cc2ccc(F)cc2)cc1	none (no result: PNC assembly inh, HPGD block)
COC(=O)CN1C(=O)C(O)(CC(=O)c2cccc(Br)c2)c2ccccc21 (stereo unspecified)	ALDH1A1 inh 0.56µM
O=C(c1cccs1)N1N=C(c2ccc(O)cc2)CC1c1ccccc1 (stereo unspecified)	none
COc1ccc([N+](=O)[O-])cc1N(CC(=O)Nc1ccccc1C(=O)N1CCCC1)S(C)(=O)=O	none (no result: PNC assembly inh, HPGD block)
COc1ccc(C(=O)Nc2ccc3[nH]c(-c4cccc(OC)c4)cc(=O)c3c2)cc1	PNC assembly inh -119
CC(C)CC(NC(=O)C1CCCN1C(=O)OC(C)(C)C)C(=O)NCC(N)=O (stereo unspecified)	PNC assembly inh inconclusive
Cc1nc2sccn2c(=O)c1CCN1CCC(=C(c2ccc(F)cc2)c2ccc(F)cc2)CC1	PNC assembly inh -115
